# Assay results published in ChEMBL document CHEMBL3988442, “University of Dundee, Small-Polar-MMV Screening Library” (2021).
# Screen size: about 66,000 compounds; about 960 (1.5%) showed an effect of 50% or more. The sample as a whole holds a higher share of strong results than the screen did.
# System: Trypanosoma brucei
# Experiment: Trypanosoma brucei 72 hour study
# Type: functional, organism-based
# Set-up: scale not given: in the data most compounds retested in dose-response had high values
compound,measurement,setting,value
O=S(=O)(C1CC1)N1Cc2nccn2CC(Cn2cncn2)C1 (stereo unspecified),Percent Effect,"30.3 µM, […]",-41.46%
CC1c2ncc(CN3CCN(C)CC3)n2CCN1Cc1ccc(F)cc1.O=C(O)C(F)(F)F.O=C(O)C(F)(F)F.O=C(O)C(F)(F)F (stereo unspecified),Percent Effect,"30.3 µM, […]",-44.2%
CN(Cc1ccco1)[C@@H]1CN(C(=O)c2cnccn2)C[C@@H]2CCCO[C@@H]21.O=C(O)C(F)(F)F,Percent Effect,"30 µM, 30.03 µM",-17.24%
COc1cc(N2CCC3(CCN(Cc4csc(C)n4)C3=O)C2)ncn1.O=C(O)C(F)(F)F (stereo unspecified),Percent Effect,"30.3 µM, […]",-84.03%
COCC1COCCC12CCN(S(=O)(=O)c1cccnc1)CC2.O=C(O)C(F)(F)F (stereo unspecified),Percent Effect,"30.3 µM, […]",-13.71%
O=C(COc1ccc2c(c1)CCC2)NS(=O)(=O)c1cccnc1,Percent Effect,10 µM,-70.49%
Cc1ccc(N2CC[C@@H]3[C@@H]2CCN3C(=O)Cc2ccccc2)nn1.O=C(O)C(F)(F)F,Percent Effect,"30.3 µM, […]",-46.46%
O=C(c1cccc(Cn2ccnc2)c1)N1CCCC(n2cccn2)C1 (stereo unspecified),Percent Effect,"30.3 µM, […]",2.699%
Cc1nc(CNCC2CN(C)CCO2)cs1 (stereo unspecified),Percent Effect,"30.3 µM, […]",3.844%
Cc1ccc(OCc2nc(CNCC3CN(C)CCO3)cs2)cc1 (stereo unspecified),Percent Effect,10 µM,77.03%
CN1CCOC(CNCc2ccc(OCc3ccccn3)cc2)C1 (stereo unspecified),Percent Effect,"30.3 µM, […]",56.06%
same,Percent Effect,"10 mM, 10 mM as filed; unlikely as a test dose",-23.3%
Cc1nc(COc2ccc(CNCC3CN(C)CCO3)cc2)cs1 (stereo unspecified),Percent Effect,"30.3 µM, […]",-2.349%
CN1CCOC(CNCc2cccc(OCc3ccccn3)c2)C1 (stereo unspecified),Percent Effect,"30 µM, 30.03 µM",-14.98%
CCN1CCOC(CNCc2ccc(OCc3ccccn3)cc2)C1 (stereo unspecified),Percent Effect,10 µM,-32.81%
Cc1ccc(S(=O)(=O)NCC(C)(C)N)c(F)c1.Cl,Percent Effect,"30 µM, 30.03 µM",-16.31%
Cc1cc(Oc2ccccc2F)nc(C2CCCCN2)n1.Cl.Cl (stereo unspecified),Percent Effect,"30.3 µM, […]",-25.86%
Cc1nn(C)c(N(C)C)c1CNC1CCc2c(Cl)cccc21.Cl (stereo unspecified),Percent Effect,"30.3 µM, […]",17.67%
CN(Cc1cn2c(n1)CN(C(=O)CC1CC1)CC2)Cc1ccco1.O=C(O)C(F)(F)F,Percent Effect,"30 µM, 30.03 µM",13.03%
CC(C)CN1CCCC1c1ccc(C(=O)Nc2cccnc2)s1 (stereo unspecified),Percent Effect,"30.3 µM, […]",100.5%
CC(C)CN1CCCC1c1ccc(C(=O)Nc2cc[nH]n2)s1 (stereo unspecified),Percent Effect,"30.3 µM, […]",23.5%
CC(C)CN1CCCC1c1ccc(C(=O)Nc2ccc3[nH]nnc3c2)s1 (stereo unspecified),Percent Effect,"30.3 µM, […]",85.03%
CC(C)CN1CCCC1c1ccc(C(=O)Nc2cn(C)nn2)s1 (stereo unspecified),Percent Effect,"30.3 µM, […]",0.1891%
Cc1cnc(NC(=O)c2ccc(C3CCCN3CC(C)C)s2)s1 (stereo unspecified),Percent Effect,"30.3 µM, […]",0.4974%
CCc1nnc(NC(=O)c2ccc(C3CCCN3CC(C)C)s2)s1 (stereo unspecified),Percent Effect,"30.3 µM, […]",-0.9926%
COCCN(C)C[C@@H]1CN(C(=O)c2ccc3c(c2)OCO3)C[C@@H]1CO,Percent Effect,"30 µM, 30.03 µM",-13.62%
CC(C)Cc1nc(OCC(N)=O)c(C#N)c2c1CCCC2,Percent Effect,"30 µM, 30.03 µM",-29.84%
CCS(=O)(=O)N1CCN(Cc2ccncc2)c2nc(C)ccc2C1.O=C(O)C(F)(F)F.O=C(O)C(F)(F)F,Percent Effect,"30 µM, 30.03 µM",13.64%
COc1cccc2c1OCC(C(=O)NCCc1nc3c(s1)CCC3)C2 (stereo unspecified),Percent Effect,"30 µM, 30.03 µM",-23.46%
COc1cccc2c1OCC(C(=O)NCc1nc3c(s1)CCCC3)C2 (stereo unspecified),Percent Effect,"30 µM, 30.03 µM",60.51%
COc1ccc2c(c1)OCC(C(=O)NCc1nc3c(s1)CCCC3)C2 (stereo unspecified),Percent Effect,"30 µM, 30.03 µM",-46.37%
Cc1ccc2c(c1)C(NC(=O)N(C)C)CC21CCN(C(C)C)CC1.O=C(O)C(F)(F)F (stereo unspecified),Percent Effect,"30.3 µM, […]",-8.347%
COCCN1CCC2(CC1)CC(NC(=O)C(C)C)c1ccccc1O2.O=C(O)C(F)(F)F (stereo unspecified),Percent Effect,"30.3 µM, […]",3.771%
CC(NCc1ccc(OCC(N)=O)cc1)c1ccc(Cl)c(Cl)c1.Cl (stereo unspecified),Percent Effect,"30.3 µM, […]",16.7%
CC(NCc1ccc(OCC(N)=O)cc1)c1ccc2c(c1)CCCC2 (stereo unspecified),Percent Effect,"30.3 µM, […]",58.39%
CC(NCc1ccc(OCC(N)=O)cc1)c1ccc(Cl)cc1.Cl (stereo unspecified),Percent Effect,"30.3 µM, […]",-11.6%
O=C(O)C(F)(F)F.O=C(O)C(F)(F)F.O=C(O)C(F)(F)F.c1ccc(CN2CCc3nnc(COc4ccccn4)n3CC2)nc1,Percent Effect,"30 µM, 30.03 µM",1.272%
Cc1ccc(CN2CCn3c(C(=O)N(C)C)cnc3C2)s1.O=C(O)C(F)(F)F,Percent Effect,"30 µM, 30.03 µM",-2.366%
CCCn1c(C)c(CC(=O)NC)c2c1CC(C)(C)CC2=O,Percent Effect,"30 µM, 30.03 µM",24.04%
CCCn1c(C)c(CC(=O)NC(C)CO)c2c1CC(C)(C)CC2=O (stereo unspecified),Percent Effect,"30 µM, 30.03 µM",-12.97%
CCCn1c(C)c(CC(=O)N[C@H](C)C(=O)OC)c2c1CC(C)(C)CC2=O,Percent Effect,"30 µM, 30.03 µM",85.29%
Cc1cc(N2CCOCC(Cc3ccc4[nH]ccc4c3)C2)ncn1 (stereo unspecified),Percent Effect,"30.3 µM, […]",12.74%
c1cc(N2CCOCC(Cc3ccc4[nH]ccc4c3)C2)ncn1 (stereo unspecified),Percent Effect,"30.3 µM, […]",-4.218%
Nc1cc(N2CCOCC(Cc3ccc4[nH]ccc4c3)C2)ncn1 (stereo unspecified),Percent Effect,"30.3 µM, […]",67.68%
O=C(CC1CC2(CCN(CC3CC3)CC2)Oc2ccccc21)NC1CC1.O=C(O)C(F)(F)F (stereo unspecified),Percent Effect,"30.3 µM, […]",11.6%
CCC[C@H]1CN(S(=O)(=O)N(C)Cc2ccccc2)C[C@@H]1N,Percent Effect,"30 µM, 30.03 µM",8.364%
CCOCc1ccccc1NC(=O)NC1CCN(CC(F)(F)F)C1 (stereo unspecified),Percent Effect,"30.3 µM, […]",8.993%
CCOCc1ccccc1NC(=O)NC1CCN(C2CCCC2)C1 (stereo unspecified),Percent Effect,"30.3 µM, […]",99.06%
CCOCc1ccccc1NC(=O)NC1CCN(c2ccccc2)C1 (stereo unspecified),Percent Effect,"30.3 µM, […]",12.17%
CN1CCCC(c2ccnc(C(=O)NCC3CC3)c2)C1 (stereo unspecified),Percent Effect,"30.3 µM, […]",-15.86%
Cn1cc(CN2CCCC3(CCCCN3S(C)(=O)=O)C2)cn1.O=C(O)C(F)(F)F (stereo unspecified),Percent Effect,"30 µM, 30.03 µM",-25.71%
Cc1cccc(-c2nc(N)nc3c2CN(C(=O)c2cc(C)n[nH]2)C3C)c1 (stereo unspecified),Percent Effect,"30.3 µM, […]",90.24%
Cc1cccc(-c2nc(N)nc3c2CN(C(=O)c2ccncn2)C3C)c1 (stereo unspecified),Percent Effect,"30.3 µM, […]",-0.8654%
COCC(=O)N1Cc2c(-c3cccc(C)c3)nc(N)nc2C1C (stereo unspecified),Percent Effect,"30.3 µM, […]",-11.02%
COCCNc1nc2c(c(NCCc3cccs3)n1)CCNCC2,Percent Effect,"30 µM, 30.03 µM",-24.48%
c1csc(CCNc2nc(-c3ccncc3)nc3c2CCNCC3)c1,Percent Effect,"30.3 µM, […]",104%
Cc1ccc(CCNc2nc(-c3ccncc3)nc3c2CCNCC3)o1,Percent Effect,"30.3 µM, […]",-212%
O=C(C1CCC1)N1CCO[C@H]2[C@H](OCCCn3cccn3)CC[C@@H]21.O=C(O)C(F)(F)F,Percent Effect,"30.3 µM, […]",-14.88%
CCc1nc(C)sc1CN1CCc2[nH]nc(-c3ccc(F)c(F)c3)c2C1,Percent Effect,"30.3 µM, […]",9.305%
CC(C)c1nnsc1CN1CCc2[nH]nc(-c3ccc(F)c(F)c3)c2C1,Percent Effect,"30.3 µM, […]",8.442%
CC(C)c1nnsc1CN1CCc2[nH]nc(-c3ccc(Cl)cc3)c2C1,Percent Effect,"30.3 µM, […]",100.2%
